Pf growth 96h: Primary qHTS for delayed death inhibitors of the malarial parasite plastid, 96 hour incubation | P. falciparum luciferase reporter growth, 96 h | Potency, µM (doses to about 28.7 µM), without a hit: at the highest dose activity change, negative = inhibition, hits mostly inhibitors | 320,000 tested, 6.9% active; further: potency means the concentration at half of the fitted maximal effect; on the % scale 0 is the no-effect control and ±100 the full control effect
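Two-generation exposure (96 h) targets delayed-death phenotype. Reporter parasites carrying integrated firefly luciferase, in red cells at 2% hematocrit and 0.05% parasitemia final, kept at 37 C, 5% CO2; luminescence loss indicates inhibition.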
Shiga inhibitor: A qHTS for Small Molecule Inhibitors of Shiga Toxin; AID 2315, 2010; Vero cells, Shiga toxin protein synthesis inhibition reporter; inhibition, % at 38.7 µM; 290,000 tested, 9.2% active; in the data active means inhibition mostly above about 28%, no sharp cut-off; inactive means mostly below about 43%; further: 0% is about no effect
CHX counter: Cycloheximide Counterscreen for Small Molecule Inhibitors of Shiga Toxin | 300,000 tested, 12% active | max response, % | cell reporter, cycloheximide protein synthesis inhibition counterscreen; in the data active means max response mostly above about 13%, no sharp cut-off; inactive means mostly below about 14%; further: read at 38.3 µM for the half of the compounds with a filed dose; 0% is about no effect
HCMV inh: qHTS Assay for inhibitors of the human cytomegalovirus (HCMV). activity change, negative = inhibition, % at 57.5 µM. HFF cells, HCMV-luciferase reporter, 72 h; stronger effect = lower value. 410,000 tested, 4.5% active. AID 1259415, 2018; in the data active means activity change below about -60%; inconclusive means no clear call, values can overlap the other calls; inactive means above about -39%; further: on the % scale 0 is the no-effect control and ±100 the full control effect
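After 16 h attachment at 37C, HFF cells received test compound and HCMV-luciferase (1 PFU/cell); reporter luminescence read 72 h later, data normalized against buffer-only and known inhibitor Salinomycin.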
Pf growth 48h: Primary qHTS for delayed death inhibitors of the malarial parasite plastid, 48 hour incubation; Potency, µM (series often up to 28.7 µM), for the others: at the highest dose activity change, negative = inhibition, actives largely listed as inhibitors; P. falciparum luciferase growth in erythrocytes, 48 h; AID 504832, 2011; 310,000 tested, 5.9% active; further: potency means the concentration at half of the fitted maximal effect; on the % scale 0 is the no-effect control and ±100 the full control effect
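Growth was read as firefly luciferase luminescence after a 48 h, 37 C, 5% CO2 exposure of compounds to reporter-bearing P. falciparum cultures (0.1% parasitemia, 2% hematocrit final) in Albumax-supplemented RPMI 1640.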
* = called active by the depositor; i = inactive; u = inconclusive; x = no result shown; + = active, no number. Sampled rows, rich in hits. Any-hit rate of the full collection: about 20%. Unless noted, the call rests on the fitted dose curve; in most records, active means well fitted inhibition curve with a large enough effect; inconclusive means small, poorly fitted or top-dose-only effect, or another doubt; inactive means no such curve, though single readings can be large or run the other way.

SMILES | Pf growth 96h | Shiga inhibitor | CHX counter | HCMV inh | Pf growth 48h
[N-]=[N+]=NC(c1ccccc1)c1nc2ccccc2[nH]c1=O (centres undefined) | 4% | 28 | 27* | -2 | -16%
CCc1ccc(-c2ccc(SCC(=O)Nc3nnc(C)s3)nn2)cc1 | 53% | 80* | 21 | 118 | 145%
Cc1ccc(S(=O)(=O)N(CC(=O)N2CCC(C)CC2)c2ccccc2)cc1 | 29% | 41 | 3 | -28 | 12µM*
Oc1ccc(Br)cc1CNc1cccc2cccnc12 | 9.3µM* | x | 2 | -62* | u
COc1ccc(/C=N/Nc2nc(-c3cccnc3)nc3ccccc23)cc1OC | u | 62* | 31* | -12 | 6.6µM*
Cc1ccc(CSc2nc3c(c(=O)[nH]c(=O)n3C)n2CCC(C)C)cc1 | 2.9µM* | 10 | -5 | -1 | x
O=C(Nc1ccc(N2CCOCC2)cc1)C1CCCCN1S(=O)(=O)c1ccccc1 (centres undefined) | -12% | -4 | -2 | -30 | 45%
O=C(c1cc2c(=O)n3ccccc3nc2s1)N1CCOCC1 | 5.2µM* | 39* | 22* | 29 | 111%
COc1ccc(N=Cc2c(OC)ccc3ccccc23)cc1 | x | x | x | 59 | x
COc1cccc2[nH]c(-c3ccccn3)nc12 | x | x | x | 2 | x
CCCOc1ccccc1C(=O)N1CCCCC1CCN1CCOCC1 (centres undefined) | x | x | x | -13 | x
O=C1c2ccccc2NC(c2ccco2)N1O (centres undefined) | -12% | 47 | 10 | 102 | 19%
COc1ccc(C(=O)NNC(=O)c2cccc(F)c2)cc1 | 84% | 68* | 26* | -17 | 46%
COc1ccccc1C(=O)N(CCN(C)C)c1nc2cc(C)cc(C)c2s1 | -2% | -18 | -3 | -21 | 13%
CN(Cc1cnccn1)C(=O)CC1C(=O)NCCN1Cc1c(F)cccc1Cl (centres undefined) | 9% | 24 | 7 | 0 | 1%
CCOC(=O)[C@H]1[C@H]2COc3ccc(C)cc3[C@@H]2N2C(=O)[C@@H](C)NC(=O)[C@@]12C | u | x | x | 5 | 2%
CCOc1cc(S(=O)(=O)n2ccnc2C(C)C)ccc1Cl | x | x | x | 33 | x
C=C(C)C1CC=C(C)/C(=N/NC(=O)c2ccoc2C)C1 (centres undefined) | -1% | + | 66* | -7 | 17%
CN(C)CCN(CC1CCCN(Cc2ccccc2F)C1)C(=O)c1ccc(Cl)cc1 (centres undefined) | 13µM* | -2 | -1 | -4 | u
CCCCOC(=O)c1ccc(NC(=O)CSc2nc3c(c(=O)[nH]2)CCCC3)cc1 | x | x | x | -7 | x
CCOC(=O)CSc1nnc(CSc2nc3ccccc3s2)n1C | 6% | 7 | 6 | 17 | 45%
Cc1ccc(Nc2c(-c3cccnc3)nc3ccc(Cl)cn23)cc1 | x | x | x | -4 | x
COc1ccc(NC(=O)Cc2cccc3ccccc23)cc1 | 13% | -6 | -1 | -8 | 6%
Cc1ccc2c(c1)[nH]c1c(=O)n(Cc3ccco3)cnc12 | 37% | 35 | 21* | -21 | 47%
O=C(CNC(=O)c1ccc(F)cc1)OCc1cc(=O)n2nc(C3CCCCC3)sc2n1 | x | x | x | 24 | x
SMILES | Pf growth 96h | Shiga inhibitor | CHX counter | HCMV inh | Pf growth 48h
COCCn1cnc2c1c(=O)n(CC(=O)c1ccc3c(c1)OCCO3)c(=O)n2Cc1ccccc1 | -16% | 19 | 9.7* | -26 | -22%
c1ccc(CC2CCN(Cc3nc(-c4ccccc4)no3)CC2)cc1 | x | 29 | 15* | -16 | u
COC(=O)c1c(NC(=O)C(C)(C)C)sc2c1C(C(=O)OC)CC2 (centres undefined) | u | -2 | -6 | 5 | u
NC(CSCc1cccc(Br)c1)C(=O)O (centres undefined) | -18% | -4 | -4 | -65* | 17%
COc1cccc(C(=O)Nc2ccc(-c3nnc(-c4ccco4)o3)cc2)c1 | u | 57 | 17* | -39 | 4.7µM*
Cc1ccc(SCCCCN2CCOCC2)cc1 | -13% | 17 | 6.9* | 17 | 32%
c1ccc(CN(Cc2ccco2)C(c2ccncc2)c2nnnn2C2CCCC2)cc1 (centres undefined) | 10µM* | -4 | 1 | -11 | u
O=C(O)c1[nH]c2ccccc2c1C(c1ccccc1)c1c(C(=O)O)[nH]c2ccccc12 | u | 0 | 0 | 70 | 27%
COc1ccc(-c2nc(-c3ccccc3)c(-c3cc([N+](=O)[O-])ccc3C)[nH]2)cc1O | u | 19 | -6 | -37 | 5.2µM*
CCOC(=O)C1CCN(C(c2cc3ccc(C)cc3[nH]c2=O)c2nnnn2C2CCCCC2)CC1 (centres undefined) | x | -1 | -1 | -32 | 1µM*
CN1CCc2c(sc3c2c(=O)n(-c2ccccc2)c2n[nH]c(=S)n32)C1 | 2% | -13 | 0 | -5 | 8%
COc1ccccc1CNC(=O)C1CCN(Cc2cc3ccccc3n2Cc2cccc(C)c2)CC1 | x | x | x | 9 | x
COc1cc2cc(C#N)c(SCC(=O)N3CCOCC3)nc2cc1OC | u | -1 | 3 | 170 | 55%
Cc1c(C(=O)N2CCOCC2)c(S(=O)(=O)Nc2ccccc2F)c(C)n1C | -12% | -14 | 6 | -4 | u
Oc1ccccc1NCC(O)Cn1ccc2ccccc21 (centres undefined) | 2% | 21 | 5 | -11 | u
Cc1cccc2cc(CN(C(=O)c3cnccn3)C3CCCCC3)c(Cl)nc12 | u | 12 | -1 | -1 | 4.1µM*
CC(=O)c1ccc(S(=O)(=O)Nc2c(C)nn(C)c2C)cc1 | 5% | x | x | -34 | -12%
C/C(Cn1nnc([N+](=O)[O-])n1)=N\NC(=O)c1ccccc1O | u | 52* | 32* | -7 | u
Cc1ccc(C(=O)N/N=C/c2ccc(OC(=O)c3ccccc3Cl)cc2)cn1 | u | 26 | 14* | -4 | -11%
CC(=O)Nc1ccc(-c2csc(Nc3ccccn3)n2)cc1 | 182% | 52* | 48* | 0 | 157%
COc1ccccc1C(=O)Nc1ccc2c(c1)nc1n2CCN(Cc2ccccc2)C1 | u | 16 | -2 | -68* | u
CCOc1ccc(-c2cc(-c3nc(-c4cc(OC)c(OC)c(OC)c4)no3)[nH]n2)cc1 | x | x | x | -9 | x
CCOc1ccc(-c2nnc(NC(=O)C3CCCC3)o2)cc1 | 68% | 42* | 35* | -38 | 57%
NNC(=S)Nc1ccc(Cl)cc1 | u | 21 | -3 | -6 | -8%
O=C(COc1ccc(F)cc1Cl)Nc1cccc(S(=O)(=O)N2CCCC2)c1 | u | x | x | -2 | u
CCOc1ccc(N2CC(C(=O)Nc3cccnc3)CC2=O)cc1 (centres undefined) | 12µM* | -10 | -2 | -6 | -21%
COC(=O)c1cc(OC)c(OC)cc1NC(=O)c1ccc2c(c1)CCN2S(=O)(=O)c1ccccc1 | x | x | x | 6 | x
O=C(Nc1nnc(-c2ccc3c(c2)OCCO3)o1)C1CCCCC1 | 150% | 131* | 43* | 10 | 395%

Screening data from PubChem.
